# Measured values as given in PubChem BioAssay (NCATS).
# Records with an inconclusive call do not appear. Entries that show only a call come without a potency. Activity calls are given as the source filed them. Unless noted, the call rests on the fitted dose curve; in most records, active means well fitted curve in the direction sought with a large enough effect; inconclusive means small, poorly fitted or top-dose-only effect, or another doubt; inactive means no such curve, though single readings can be large; an effect the other way counts as inactive or inconclusive.
# Experiments:
# [1] = target: Nucleoprotein (Lymphocytic choriomeningitis virus (strain Armstrong)) (UniProt P09992); test: qHTS for Inhibitors of the Functional Ribonucleoprotein Complex (vRNP) of Lymphocytic Choriomeningitis Arenaviruses (LCMV): LCMV Primary Screen - GLuc reporter signal (AID 1347086; calls by dose curve; further: nearly all actives have a fitted effect of over 70% in size)
# Sequence of Nucleoprotein (Lymphocytic choriomeningitis virus (strain Armstrong)) (P09992 whole entry, looked up): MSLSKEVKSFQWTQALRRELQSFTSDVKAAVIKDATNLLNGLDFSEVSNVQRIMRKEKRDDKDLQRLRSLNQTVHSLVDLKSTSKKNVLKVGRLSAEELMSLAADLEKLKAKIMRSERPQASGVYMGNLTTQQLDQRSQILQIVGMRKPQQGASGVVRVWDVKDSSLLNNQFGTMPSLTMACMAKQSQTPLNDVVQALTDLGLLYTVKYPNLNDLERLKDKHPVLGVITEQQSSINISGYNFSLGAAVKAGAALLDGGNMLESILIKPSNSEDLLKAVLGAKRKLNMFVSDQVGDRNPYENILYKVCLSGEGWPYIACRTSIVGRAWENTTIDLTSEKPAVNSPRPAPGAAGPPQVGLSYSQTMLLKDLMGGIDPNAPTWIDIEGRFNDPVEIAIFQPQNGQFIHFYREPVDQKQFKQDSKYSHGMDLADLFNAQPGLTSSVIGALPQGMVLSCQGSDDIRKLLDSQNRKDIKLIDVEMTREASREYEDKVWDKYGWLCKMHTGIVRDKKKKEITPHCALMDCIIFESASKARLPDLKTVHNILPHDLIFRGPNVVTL
# [2] = qHTS for Inhibitors of the Functional Ribonucleoprotein Complex (vRNP) of Lymphocytic Choriomeningitis Arenaviruses (LCMV): Viability assay - alamar blue signal for LCMV Primary Screen (AID 1347085; calls by dose curve; tested in HEK293 reporter line; further: nearly all actives have a fitted effect of over 80% in size)
# [3] = qHTS of pediatric cancer cell lines to identify multiple opportunities for drug repurposing: Primary screen for TC32 cells (AID 1347089); further: nearly all actives have a fitted effect of over 60% in size
# Procedure, shortened: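 qHTS, TC32, 48 h drug treatment, CellTiter-Glo luminescence as a proxy for metabolically active cells; primary top concentration 46 µM (MIPE 11-pt, NPC 8-pt); confirmatory 11-pt.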
# [4] = qHTS of pediatric cancer cell lines to identify multiple opportunities for drug repurposing: Primary screen for DAOY cells (AID 1347090); further: nearly all actives have a fitted effect of over 55% in size
# Procedure, shortened: (§1)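 Eight- or eleven-point concentration series, 48 h treatment at 37 degrees C in growth media; readout CellTiter-Glo luminescence. Potency and efficacy were taken from the concentration-response curves.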
# [5] = qHTS of pediatric cancer cell lines to identify multiple opportunities for drug repurposing: Primary screen for SJ-GBM2 cells (AID 1347091)
# Procedure, shortened: as §1
# [6] = qHTS of pediatric cancer cell lines to identify multiple opportunities for drug repurposing: Primary screen for A673 cells (AID 1347092); further: nearly all actives have a fitted effect of over 45% in size
# Procedure, shortened: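 Luminescence from CellTiter-Glo, taken after 15 min at room temperature, served as the proxy for metabolically active cells following 48 h treatment. Both potency and efficacy were taken from curves fitted to the titration data.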
# [7] = qHTS of pediatric cancer cell lines to identify multiple opportunities for drug repurposing: Primary screen for NB-EBc1 cells (AID 1347095)
# Procedure, shortened: (§2)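 Quantitative HTS format: each compound titrated (MIPE 11 points from 0.78 nM, NPC 8 points from 0.59 nM) onto cells plated 5 hours earlier. After 48 h at 37 degrees C, CellTiter-Glo luminescence was recorded.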
# [8] = qHTS of pediatric cancer cell lines to identify multiple opportunities for drug repurposing: Primary screen for SK-N-MC cells (AID 1347093)
# Procedure, shortened: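 Metabolically active cells were quantified by ATP-dependent luminescence (CellTiter-Glo, 15 min at room temperature) following 48 h treatment. Cells had been plated at 500-1,000 per well and settled for 5 h beforehand.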
# [9] = qHTS of pediatric cancer cell lines to identify multiple opportunities for drug repurposing: Primary screen for BT-37 cells (AID 1347094)
# Procedure, shortened: as §2
# Potency means the concentration at half of the fitted maximal effect.
smiles,measurement,setting,value
O=c1[nH]nc(Sc2ncc([N+](=O)[O-])s2)n1-c1ccc2c(c1)OCCO2,Potency,[1],inactive
CC(=O)Nc1ccc(OC[C@](C)(O)C(=O)Nc2ccc([N+](=O)[O-])c(C(F)(F)F)c2)cc1,Potency,[2],10.9 µM (active)
same,Potency,[3],inactive
same,Potency,[4],inactive
same,Potency,[5],inactive
same,Potency,[6],inactive
same,Potency,[7],inactive
CC(=O)[O][Hg][c]1ccccc1,Potency,[3],1.87 µM (active)
same,Potency,[4],1.68 µM (active)
same,Potency,[6],0.106 µM (active)
same,Potency,[8],0.531 µM (active)
same,Potency,[9],2.19 µM (active)
same,Potency,[7],21.1 µM (active)
CC(C)[C@H]1C(=O)N[C@H](CO)Cc2c[nH]c3cccc(c23)N1C,Potency,[2],10.9 µM (active)
same,Potency,[1],inactive
same,Potency,[3],inactive
same,Potency,[5],inactive
same,Potency,[9],inactive
same,Potency,[7],inactive
C=C[C@@H]1CN2CCC1C[C@@H]2[C@@H](O)c1ccnc2ccccc12 (some centres undefined),Potency,[1],38.5 µM (active)
same,Potency,[3],inactive
same,Potency,[6],18.7 µM (active)
same,Potency,[8],9.35 µM (active)
Cc1c(C(=O)Nc2cccc(C(F)(F)F)c2)cc(-c2ccccc2)n1CCCN1CCOCC1,Potency,[3],inactive
same,Potency,[5],18.7 µM (active)
same,Potency,[6],11.8 µM (active)
same,Potency,[8],13.2 µM (active)
same,Potency,[7],18.7 µM (active)
COc1ccc2c(c[n+](C)c3c4cc5c(cc4ccc23)OCO5)c1OC,Potency,[1],inactive
same,Potency,[4],23.5 µM (active)
same,Potency,[5],11.8 µM (active)
same,Potency,[6],3.72 µM (active)
same,Potency,[8],5.9 µM (active)
same,Potency,[7],5.26 µM (active)
Nc1ccc(N=Nc2ccccc2)cc1,Potency,[1],inactive
same,Potency,[6],24.3 µM (active)
O=S(=O)(N=Cc1c(O)ccc2ccccc12)c1cccs1,Potency,[1],inactive
CN1CCN(CCOc2cc(OC3CCOCC3)c3c(Nc4c(Cl)ccc5c4OCO5)ncnc3c2)CC1,Potency,[1],inactive
CC[C@@H](C(N)=O)N1CCCC1=O,Potency,[2],inactive
same,Potency,[1],inactive
same,Potency,[3],inactive
same,Potency,[4],inactive
same,Potency,[5],inactive
same,Potency,[8],26.4 µM (active)
same,Potency,[9],inactive
same,Potency,[7],inactive
COc1ccc(C(c2ccc(OC)cc2)C(Cl)(Cl)Cl)cc1,Potency,[2],inactive
same,Potency,[1],inactive
same,Potency,[3],inactive
same,Potency,[5],21.5 µM (active)
same,Potency,[6],38.2 µM (active)
same,Potency,[7],13.5 µM (active)
CNC(=O)c1cc(Oc2ccc(NC(=O)Nc3ccc(Cl)c(C(F)(F)F)c3)c(F)c2)ccn1,Potency,[1],inactive
c1ccc2c(-c3cnn4cc(-c5ccc(N6CCNCC6)cc5)cnc34)ccnc2c1,Potency,[1],inactive
